# Screens from PubChem BioAssay.
# WT yeast gro inh: growth inhibition of WT strain, primary screen, mitochondrial fusion inhibitor project, WT and mutant strains, chemical genetic. hit rate 2.1% among 190,000. inhibition, % at 10 µM. AID 1362, 2008. mitochondrial fusion phenotypic screen; in the data active = inhibition above about 58%; tested in S. cerevisiae
# hDAT+cocaine: changed hDAT dopamine uptake under cocaine IC80, either direction, primary screen, cocaine antagonist project, cell-based, LLC-PK1 hDAT, [14C]-dopamine uptake, MLSMR | B-score at 10 µM | LLC-PK1 hDAT cells, [14C]-dopamine uptake with cocaine IC80; actives deviate in either direction | Sodium-dependent dopamine transporter (Homo sapiens), Q01959 | hit rate 1.3% among 110,000;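 active = Z score or B-score, a plate-position-corrected score, falls beyond the plate's 99.7% confidence bounds, in either direction; inactive = both scores lie inside the 99.7% bounds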;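 also: scored against the spread of the other compound wells on the same plate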
# Target sequence (Q01959 whole entry, looked up): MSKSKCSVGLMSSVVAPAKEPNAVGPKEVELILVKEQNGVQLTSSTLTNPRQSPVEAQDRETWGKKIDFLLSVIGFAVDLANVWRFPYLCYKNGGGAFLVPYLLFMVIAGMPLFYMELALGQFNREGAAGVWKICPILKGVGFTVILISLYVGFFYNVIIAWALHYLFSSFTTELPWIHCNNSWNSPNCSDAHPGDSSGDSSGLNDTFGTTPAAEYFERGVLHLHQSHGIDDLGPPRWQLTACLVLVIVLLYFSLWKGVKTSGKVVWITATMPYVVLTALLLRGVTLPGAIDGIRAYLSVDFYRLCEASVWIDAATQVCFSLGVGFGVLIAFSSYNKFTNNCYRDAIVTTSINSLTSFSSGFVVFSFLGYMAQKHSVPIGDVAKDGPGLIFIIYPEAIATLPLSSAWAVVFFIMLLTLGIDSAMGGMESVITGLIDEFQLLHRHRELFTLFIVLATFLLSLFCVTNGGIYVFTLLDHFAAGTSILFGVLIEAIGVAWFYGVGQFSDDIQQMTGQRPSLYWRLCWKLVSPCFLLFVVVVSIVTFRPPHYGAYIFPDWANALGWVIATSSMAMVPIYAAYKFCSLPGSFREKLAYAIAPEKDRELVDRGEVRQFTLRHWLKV
# bCat KO growth: primary screen for growth suppressors in beta-catenin knockout HCT116 cells (colon tumor, human) | HCT116 beta-catenin knockout viability, CellTiter-Glo, 60 h; stronger effect = lower value | viability, % at 10 µM | hit rate 1.5% among 140,000 | AID 818, 2007;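 active = viability at or under a set limit, the compound median less 4 SD, cut at about 6% in these data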;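 also: 0% = Hyamine 1622 control at 20 µM and 100% = untreated cell control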
# PTEN del growth: growth suppression of PTEN-null HCT116, primary screen, cell-based, CellTiter-Glo. HCT116 PTEN-null viability, 60 h; stronger effect = lower value. viability, % at 10 µM. hit rate 1.2% among 140,000;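 active = viability at or below a set limit, 4 SD under the median of all tested compounds, cut at about 3.7% in these data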;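 also: PTEN knockout HCT116 line with beta catenin targeted HCT116 as companion control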
# Numbers without * were called inactive; / = not tested or not shown; ! = repeats disagree. The list is not random: actives were taken first. Their share in the collection is about 3.6%.
SMILES,WT yeast gro inh,hDAT+cocaine,bCat KO growth,PTEN del growth
Cc1ccc(NC(=O)c2cc(-c3ccccc3)nn2-c2ccccc2)cc1,66*,/,84,80
O=C(O)CCc1ccc(-c2ccc(F)cc2)n1Cc1ccco1,63*,2,95,110
CN(C)S(=O)(=O)c1cc(C(=O)NCc2ccccc2)c(Cl)cc1Cl,13,/,/,/
CC1Cc2ccccc2N1c1nc(C2CC2)nc2c1nnn2Cc1ccccc1 (centres undefined),27,-0.35,85,75
CC(C)CCNC(=O)c1onc(CSc2ccccn2)c1C(=O)NCCC(C)C,/,0.15,/,/
COc1ccccc1Cn1c(-c2ccccc2OC)nc2ccccc21,72*,-0.61,64,69
c1ccc(N/N=C2\CCCc3ccccc32)nc1,65*,/,/,/
COc1cccc(C2Nc3c(F)cc(Br)cc3C3C=CCC32)c1OC (centres undefined),66*,/,68,73
CC(C)(CO)NCc1ccccc1OCC(=O)Nc1ccccc1,56,0.53,96,94
O=C(Cc1ccc([N+](=O)[O-])cc1)N/N=C/c1ccc([N+](=O)[O-])o1,5,/,/,/
O=C(CN1C(=O)/C(=C/c2cccc(Br)c2)SC1=S)N1CCCC1,-6,/,8,6
Cc1cc(Nc2nc3ccccc3nc2Cl)n(-c2ccccc2C)n1,63*,-0.021,58,61
CC(=O)OCC1O[C@@H](O[C@@H]2C[C@H]3C(C)(C)[C@H](OC(C)=O)CC[C@]3(C)[C@H]3CC[C@]45C[C@]4(CC[C@H]5[C@@H](C)C[C@@H](O)[C@H](O)C(C)(C)O)[C@@]32C)[C@H](O)[C@@H](O)[C@@H]1O (some centres undefined),9,-1.4,1.1*,1.0*
O=C1c2ccccc2C(=O)N1CCN1CCCCC1,66*,/,95,91
O=C(Nc1ccccc1)c1ccc(S(=O)(=O)NCc2ccco2)cc1,0,-0.57,89,101
Nc1ccccc1Nc1ccccc1,18,2.5*,72,64
N=C1N(/N=C/c2ccccc2)C(=Nc2ccccc2)C(=S)N1c1ccccc1,27,1.3,78,73
O=c1[nH][nH]c(C(F)(F)F)c1C=NCc1cccs1,5,/,/,/
CCOc1ccccc1C(=O)N(C)Cc1cc2ccccc2[nH]c1=O,40,-0.042,87,98
Cc1sc2nc(N3CCOCC3)[nH]c(=O)c2c1-c1ccccc1,-3,/,92,93
COc1ccc(-c2[nH]c(-c3ccc(C(=O)O)cc3)nc2-c2ccccc2)cc1,-5,-2.4*,117,98
CCc1cc2c(Sc3nc4ccccc4s3)ncnc2s1,10,0.31,4.4*,3.7*
Cc1cccc(-n2ncc3c(NCc4ccccc4)ncnc32)c1,10,2,28,27
COc1ccc(N2CCN(C(=O)CSc3nnc(COc4cccc5cccnc45)o3)CC2)cc1,-3,1.7,91,93
CC(=O)Oc1ccccc1N(C(C)=O)S(=O)(=O)c1ccc2ccccc2c1,58,/,/,/
SMILES,WT yeast gro inh,hDAT+cocaine,bCat KO growth,PTEN del growth
CCOC(=O)c1c(C)sc2c1N(C(=O)CCl)c1cc(Cl)ccc1S2,40,-1.7,2.3*,2.2*
CCN1C(=O)C(O)(CC(=O)/C=C/C=C/c2ccccc2)c2ccccc21 (centres undefined),3,/,72,72
[N-]=[N+]=CC(=O)CC(c1ccccc1)N1C(=O)c2ccccc2C1=O (centres undefined),0,/,107,117
CCCCOP(=O)(OCCCC)C(Nc1ccccc1)c1ccc2c(c1)OCO2 (centres undefined),65*,/,39,35
NS(=O)(=O)c1ccc(Nc2nc(-c3ccc(O)cc3O)cs2)cc1,-9,-0.17,97,94
O=C1CC(c2ccc(F)cc2)Sc2nc(C34CC5CC(CC(C5)C3)C4)nn21 (centres undefined),19,/,94,79
O=C(/C=C/c1ccccc1F)c1cccc([N+](=O)[O-])c1,24,/,3.2*,2.6*
CCCN(CCC)CC(O)Cn1cc(/C=C/C(=O)c2cccs2)c2ccccc21 (centres undefined),15,/,1.2*,1.3*
Cc1cc2c(N=O)c(NO)ccc2[nH]1,-4,0.23,4.7*,5
COC(=O)c1ccc(CSc2nc3ccccc3c(=O)n2-c2ccc(OC)c(OC)c2)o1,11,3.5*,90,85
Cc1nc([N+](=O)[O-])c(Sc2nc3ccccc3n2C)n1Cc1ccccc1,-16,/,2.7*,1.8*
CC(=O)c1c(C)[nH]c(C(=O)CSc2nnc(-c3ccc(Cl)cc3)n2CC2CCCO2)c1C (centres undefined),70*,0.27,66,71
O=C(c1ccccc1)N1CCN(C(=O)c2ccccc2Br)CC1,-19,-7.7*,97,96
NNc1nc2c(Cl)c(Cl)ccc2s1,78*,/,85,93
CCOc1cccc(C(=O)Nc2ccccc2N2CCN(C(=O)C(C)C)CC2)c1,19,-9.1*,68,68
O=[N+]([O-])c1ccccc1/C=N/n1c(C2CCCCC2)n[nH]c1=S,58*,/,91,90
Cn1nc(-c2ccc(Cl)cc2)c2cc(C(=O)NCC3CCCO3)sc21 (centres undefined),-3,-0.0077,53,58
O=S(=O)(Nc1nc2ccccc2nc1Cl)c1ccc2ccccc2c1,-9,/,99,97
CC(C)NC(=O)c1ccccc1NC(=O)Cc1ccc(Br)cc1,15,/,/,/
O=C1CC(SCc2nc3ccccc3[nH]2)C(=O)N1c1cccc(F)c1 (centres undefined),76*,/,91,93
CCCCC[n+]1ccn(C2=C([O-])c3ccccc3C(=O)/C2=N\S(=O)(=O)c2ccccc2)c1,-20,1.2,3.3*,5
O=C(COc1ccccc1)Nc1ccncc1,5,/,/,/
CCOC(=O)C(C(=O)OCC)C(Nc1ccc(Br)cc1)c1ccccc1 (centres undefined),-22,0.5,1.5*,1.5*
COc1ccccc1NC(=O)CSc1nnc(C)n1CCc1ccccc1,-20,-7.6*,100,107
CCc1c(-c2n[nH]c(=S)n2Cc2ccccc2)csc1C,16,/,87,88
SMILES,WT yeast gro inh,hDAT+cocaine,bCat KO growth,PTEN del growth
COc1ccc(CC(=O)Nc2ccc(-c3noc(-c4cc(OC)c(OC)c(OC)c4)n3)cc2)cc1,0,-0.13,72,65
COc1cccc(C(=O)Oc2c(CN3CCOCC3)cc(Cl)c3cccnc23)c1,4,2,1.6*,1.4*
Cc1cccc(NC(=O)CSc2nc3ccccc3c3nc(CCc4c(C)n[nH]c4C)nn23)c1,-13,3.8*,8,15
COc1ccc(NC(=O)CN2CCN(CC(=O)Nc3ccc4c(c3)OCO4)CC2)cc1,22,0.61,100,105
CCCCCc1ccc(OCCCC[n+]2cccc(C)c2)c(CCCCC)c1,85,/,/,/
N#CC(C#N)=C1C=CC=CN1/C(=C\c1ccco1)C(=O)c1ccccc1,-21,/,1.9*,1.8*
COc1ccc(C[C@H]2CN3C(=NC[C@@H]3Cc3ccc(O)cc3)N2CCNC(=O)c2ccc(C)c(Br)c2)cc1,-4,-2.5*,/,/
O=C(C1CCC1)N1CCC(c2nc3c(nnn3Cc3c(F)cccc3Cl)c(=O)[nH]2)CC1,-7,2.8*,91,103
CCOc1ccc(CCNC(=O)c2ccc(N3CCCC3=O)cc2)cc1OCC,-1,-7.7*,103,102
CCCn1c2c(c(=N)c3c1CCC3)CCCC2,10,/,51,47
